“And” between values parts separate entries of the source, which are not always exact repeats. Identical values can stand only once. The panel holds about 83,000 compounds, 20% with a hit somewhere; the sample as a whole holds those more often.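 Results are percent growth after 48 hours of single-concentration exposure. 100 means growth as in untreated cells, lower positive values show inhibition; negative values down to -100 show cell death.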 Unmarked numbers belong to inactive results. The source made the active and inactive calls. How the source made its calls: active means growth percent below 10; inactive means the rest.
These molecules were tested on HL-60(TB) leukemia (assay: NCI-60 one-dose screen, 48 h (100 = growth as untreated, 0 = no growth, -100 = all killed)). Settings: 10 µM unless noted.
Work on `O=C(c1ccccc1)c1ccc(-c2ccc(O)cc2)cc1` yielded a growth of 75.1%.
`Cc1ccc(CNc2ccc(Cl)cc2NCc2ccc(C)c(O)c2)cc1O` was tested, and the growth was 8.41% (active).
For `C=C(C)[C@@H]1CC[C@]2(C(=O)O)CC[C@]3(C)[C@H](CC[C@@H]4[C@@]5(C)C[C@@H](Cc6cn(CCO[C@@H]7O[C@H](COC(C)=O)[C@H](OC(C)=O)[C@H](OC(C)=O)[C@H]7OC(C)=O)nn6)[C@H](O)C(C)(C)[C@@H]5CC[C@]43C)[C@@H]12`, the growth was 37.9%.
`C#CCOc1ccc2ncnc(Nc3cccc(NC(=O)C=C)c3)c2c1` showed a growth of 63.1%.
In the case of `COc1cc(-c2csc(NC(=O)Nc3cccc(C(F)(F)F)c3)n2)cc(OC)c1OC`, the growth is reported as 44.6%.
In the case of `COc1ccc(-c2cn(-c3ccccc3)c(-c3ccccc3)n2)cc1OC`, the growth is reported as 8.37% (active).
`Clc1ccc(Sc2cnc(-c3ccccc3)o2)cc1` was tested, and the growth was 99.5%.
`OC(COc1cccc2ccccc12)CN1CCN(c2ccc(Cl)cc2)CC1` (centres undefined) was tested, and the growth was 55.5% and 75.2%.
`N#CC(C#N)=C1NC(c2ccccc2)=C(c2ccccc2)C(c2ccccc2Cl)=C1C#N` was tested, and the growth was 79.2%.
For `CCCCN1C(=O)c2cccc3c(-c4ccc5c(c4)ncn5C4CCCCC4)ccc(c23)C1=O`, the growth was 99.7%.
In the case of `CCN(CC)CCNC(=O)c1cn2ncnc(Oc3ccc(NC(=O)Nc4ccc(Cl)c(C(F)(F)F)c4)c(F)c3)c2c1C`, the growth is reported as -45% (active).
With `C#CCn1cnc2c(Nc3cccc(NC(=O)C=C)c3)ncnc21` the growth was 99.6%.
For `Nc1ccc2c(O)cc(S(=O)(=O)O)cc2c1`, the growth was 89.8% and 67%.
`CC(=O)N1CC(=O)NC1=S` gave a growth of 103%.
`O=C1NC(=S)S/C1=C\c1cc(Br)ccc1O` was tested, and the growth was 83.9%.
`COc1c(CNC(=O)CCl)cc2[nH]c(C)cc2c1CNC(=O)CCl` gave a growth of 39.4%.
`Nc1c(Br)cc(Br)c2c1[nH]c(=O)c1ccccc12` was tested, and the growth was 89.8%.
Work on `Cc1[nH]n(C(=O)c2ccncc2)c(=O)c1N=Nc1ccc(F)c(Cl)c1` yielded a growth of 36.5%.
`O=C(CCc1nnc2sc(COc3ccccc3)nn12)c1nc2ncccc2[nH]1` showed a growth of 117%.
`CCC1S/C(=N\N=C(/C)c2ccco2)N(c2ccccc2)C1=O` (centres undefined) was tested, and the growth was 106%.
With `COC(=O)c1ccc2c(c1)C(=O)c1c-2n(CCCN)c(=O)c2cc([N+](=O)[O-])ccc12` the growth was -85.9% (active).
`O=C1Nc2ccccc2/C1=C/c1cccn1CCCCn1c2ccccc2c(=O)c2ccccc21` was tested, and the growth was 60.2%.
For `Cc1ccccc1C1=N[C@@H](Cc2ccccc2)C(=O)c2c(nc3ccccn23)N1`, the growth was 125%.
With `CCOC(=O)c1sc2ncc(-c3ccc(OC)cc3)n2c1C` the growth was 86.5%.
With `C=C(C)[C@@H]1CC[C@]2(C)[C@H](CC=C3[C@@H]4[C@@H](C)[C@H](C)CC[C@]4(C(N)=O)CC[C@]32C)[C@@]1(C)CCC#N` the growth was -28.7% [100 µM] (active).
`O=S(=O)(NCCCNc1nccc(-c2c(-c3ccc(F)c(O)c3)nc3occn23)n1)c1ccccc1` gave a growth of 84.3%.
In the case of `CCOC(=O)C(=Cc1cccc(Cl)c1)C(=O)OCC`, the growth is reported as -2% (active).
In the case of `Nc1cc2ccccc2c(O)c1O`, the growth is reported as 4.42% (active).
`Cc1nc(NC(=O)N2CCC[C@H]2C(N)=O)sc1-c1ccnc(C(C)(C)C(F)(F)F)c1` showed a growth of 24%.
In the case of `COc1cc(-c2c3c(c(Br)n2Cc2ccccc2)-c2nc(N)sc2CC3)cc(OC)c1OC`, the growth is reported as 68.4%.
With `O=C1CSC(=S)N1Cc1cccnc1` the growth was 13.8%.
With `COc1cc(NC2CCC(=O)N2c2ccc(Cl)cc2Cl)cc(OC)c1OC` (centres undefined) the growth was -3.13% (active).
Work on `CC1(C)C2CC1C1(/C=N\Nc3ccccc3)C(C2)C(C#N)(C#N)C1(C#N)C#N` (centres undefined) yielded a growth of 89.9%.
`CN(C)c1ccc(-c2cc(-c3ccc(Nc4nc(Nc5ccc(Cl)cc5)nc(Nc5ccc(Cl)cc5)n4)cc3)no2)cc1` was tested, and the growth was 3.2% (active).
Work on `CCN1CCN(Cc2ccc(NC(=O)Nc3ccc(-n4ccc5c(NC(=O)c6ccccc6)nccc54)cc3)cc2C(F)(F)F)CC1` yielded a growth of 35.8%.
For `Clc1ccc(/C=N\N=c2\scc(-c3ccc(Cl)cc3)n2/N=C/c2ccc(Cl)cc2)cc1`, the growth was 84.5%.
In the case of `C=C1C(=O)O[C@H]2[C@H]1CC/C(COC(=O)CSCCSCC(=O)OC/C1=C/CC[C@@]3(C)O[C@H]3[C@H]3OC(=O)C(=C)[C@@H]3CC1)=C\CC[C@@]1(C)O[C@@H]21`, the growth is reported as -58.8% (active).
Molecule `COc1cc(C(=O)NN=C2c3ccccc3-c3ccccc32)cc(OC)c1OC` has a growth of 11.4%.
Work on `COc1cccc2nc(Nc3cccc(NC(=O)c4cc(N5CCOCC5)cc(C(F)(F)F)c4)c3)ccc12` yielded a growth of 93.5%.

From PubChem BioAssay (NCI)
